Records with an inconclusive call do not appear. Calls of active or inactive are those of the source. The calls were made as follows, unless noted: active = hit-call score of the fitted dose curve at least 0.9, where 1 is the maximum; inconclusive = response in the unintended direction; inactive = score below 0.9.
Key:
[1] = biological target: human Peroxisome Proliferator-activated Receptor delta (PPARd), PPARD (gene 5467) (UniProt Q03181); assay: ATG_PPARd_TRANS: Attagene TRANS-FACTORIAL HepG2 Assay for human Peroxisome Proliferator-activated Receptor delta (PPARd) (AID 2283002)
human Peroxisome Proliferator-activated Receptor delta (PPARd), PPARD (gene 5467), sequence (Q03181 whole entry, looked up, the tested form may be a part): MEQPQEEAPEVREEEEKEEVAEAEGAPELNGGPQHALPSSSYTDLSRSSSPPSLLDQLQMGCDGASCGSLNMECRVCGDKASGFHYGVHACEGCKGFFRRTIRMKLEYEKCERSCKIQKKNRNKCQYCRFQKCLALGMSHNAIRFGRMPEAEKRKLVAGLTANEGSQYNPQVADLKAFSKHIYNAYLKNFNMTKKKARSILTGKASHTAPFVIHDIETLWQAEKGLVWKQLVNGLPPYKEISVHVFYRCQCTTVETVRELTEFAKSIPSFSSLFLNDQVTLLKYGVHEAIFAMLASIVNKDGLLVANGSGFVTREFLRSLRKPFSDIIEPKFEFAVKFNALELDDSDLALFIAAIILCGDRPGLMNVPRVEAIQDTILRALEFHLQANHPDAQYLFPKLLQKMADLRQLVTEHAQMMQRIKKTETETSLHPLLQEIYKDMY
Outline: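 HepG2 cells transiently transfected with multiplexed GAL4-UAS reporter units and exogenous chimeric NR-Gal4 proteins; 24 h compound exposure. Reporter mRNA measured by RT-PCR, 6-FAM labelling, HpaI digestion and capillary electrophoresis; gain of signal versus DMSO.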

[2] = read-out: Intercellular Adhesion Molecule 1 (ICAM1), ICAM1 (gene 3383); assay: BSK_3C_ICAM1: BioMAP Diversity Plus: 3C Assay for Intercellular Adhesion Molecule 1 (ICAM1) Biomarker Activity (AID 2283003; active = hit-call score of the fitted dose curve at least 0.9, where 1 is the maximum; inactive = score below 0.9); conditions: primary human endothelial cells (HUVEC); actives raise or lower the signal
Outline: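 Using DMSO as baseline, bidirectional curve fitting was applied to ICAM-1 ELISA signals from HUVEC in the 3C system, measured 24 h after compound addition.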

[3] = biological target: human Retinoic Acid Receptor beta (RARb), RARB (gene 5915) (UniProt P10826); assay: ATG_RARb_TRANS: Attagene TRANS-FACTORIAL HepG2 Assay for human Retinoic Acid Receptor beta (AID 2283004)
human Retinoic Acid Receptor beta (RARb), RARB (gene 5915), sequence (P10826 whole entry, looked up, the tested form may be a part): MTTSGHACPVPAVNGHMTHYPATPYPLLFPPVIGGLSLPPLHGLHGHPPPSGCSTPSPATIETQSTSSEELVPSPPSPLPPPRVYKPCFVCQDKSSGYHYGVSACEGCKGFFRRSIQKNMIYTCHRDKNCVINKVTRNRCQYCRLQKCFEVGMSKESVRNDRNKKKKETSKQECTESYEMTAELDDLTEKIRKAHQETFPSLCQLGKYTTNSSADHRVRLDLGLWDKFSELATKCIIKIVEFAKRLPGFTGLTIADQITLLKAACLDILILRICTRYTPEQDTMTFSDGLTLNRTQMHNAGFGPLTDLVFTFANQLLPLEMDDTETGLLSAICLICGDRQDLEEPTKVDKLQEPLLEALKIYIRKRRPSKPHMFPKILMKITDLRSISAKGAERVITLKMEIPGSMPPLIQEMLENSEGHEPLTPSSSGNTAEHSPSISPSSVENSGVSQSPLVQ
Outline: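 HepG2 cells were transiently transfected with GAL4-UAS reporter units that report activity of exogenous chimeric NR-Gal4 proteins, then exposed to compound for 24 h. Reporter mRNA was quantified by RT-PCR with capillary electrophoresis fluorescence, as gain of signal over DMSO.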

[4] = biological target: Retinoic acid receptor alpha (Homo sapiens) (UniProt P10276); assay: ATG_RARa_TRANS: Attagene TRANS-FACTORIAL HepG2 Assay for human Retinoic Acid Receptor alpha (RARa) (AID 2283005);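 as to AC50: potency for increased reporter signal meaning RARa activation over DMSO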
Retinoic acid receptor alpha (Homo sapiens), sequence (P10276 whole entry, looked up, the tested form may be a part): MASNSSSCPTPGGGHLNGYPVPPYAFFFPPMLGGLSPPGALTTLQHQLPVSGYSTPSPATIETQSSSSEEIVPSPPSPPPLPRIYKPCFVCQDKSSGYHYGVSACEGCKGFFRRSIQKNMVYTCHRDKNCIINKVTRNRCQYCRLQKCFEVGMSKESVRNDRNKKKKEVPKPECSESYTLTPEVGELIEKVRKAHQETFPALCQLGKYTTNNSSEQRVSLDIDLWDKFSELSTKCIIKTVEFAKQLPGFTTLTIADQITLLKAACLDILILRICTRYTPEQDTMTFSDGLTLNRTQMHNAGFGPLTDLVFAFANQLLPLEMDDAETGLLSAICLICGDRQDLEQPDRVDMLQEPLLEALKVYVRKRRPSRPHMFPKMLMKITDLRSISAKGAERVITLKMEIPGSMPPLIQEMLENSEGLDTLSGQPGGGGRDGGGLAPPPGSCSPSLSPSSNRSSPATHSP
Outline: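 HepG2 cells transiently transfected with multiple reporter units expressing chimeric RARα-GAL4 fusion, with GAL4-UAS-driven reporters. After 24 h compound exposure, reporter mRNA induction quantified by RT-PCR and capillary electrophoresis with fluorescent labeling; gain-of-signal fitted relative to DMSO control.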

[5] = BSK_3C_Proliferation: Cell Proliferation Assessment in the BioMAP Diversity Plus: 3C Assay (AID 2283006; active = hit-call score of the fitted dose curve at least 0.9, where 1 is the maximum; inactive = score below 0.9;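 as to AC50: potency may reflect either rise or fall in cell number versus DMSO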); conditions: primary human endothelial cells (HUVEC)
Outline: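 Measured here: sulforhodamine B (0.1%) staining of TCA-fixed sub-confluent umbilical vein endothelial cultures 48 h post-dosing, absorbance 560 nm. DMSO served as negative control and baseline; both signal gain and loss were modelled.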

[6] = biological target: human Retinoic Acid Receptor gamma (RARg), RARG (gene 5916) (UniProt P13631); assay: ATG_RARg_TRANS: Attagene TRANS-FACTORIAL HepG2 Assay for human Retinoic Acid Receptor gamma (RARg) (AID 2283009);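 as to AC50: AC50 is for reporter induction above DMSO meaning RARg activation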
human Retinoic Acid Receptor gamma (RARg), RARG (gene 5916), sequence (P13631 whole entry, looked up, the tested form may be a part): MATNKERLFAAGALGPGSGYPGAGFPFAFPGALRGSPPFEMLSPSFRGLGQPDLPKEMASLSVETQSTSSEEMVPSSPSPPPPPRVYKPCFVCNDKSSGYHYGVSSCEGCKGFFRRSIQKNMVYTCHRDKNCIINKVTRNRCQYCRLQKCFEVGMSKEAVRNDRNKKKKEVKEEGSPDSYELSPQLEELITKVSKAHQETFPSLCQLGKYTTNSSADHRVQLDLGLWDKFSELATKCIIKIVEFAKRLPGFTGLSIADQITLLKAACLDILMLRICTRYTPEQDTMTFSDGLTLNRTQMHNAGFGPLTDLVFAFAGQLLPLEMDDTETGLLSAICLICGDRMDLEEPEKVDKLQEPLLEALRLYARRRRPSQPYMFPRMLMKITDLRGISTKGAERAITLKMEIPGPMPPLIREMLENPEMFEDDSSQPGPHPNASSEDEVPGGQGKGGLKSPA
Outline: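 Gain-of-signal relative to DMSO is reported from fluorescent capillary electrophoresis of RT-PCR reporter products. These came from HepG2 cells expressing transfected RARg-GAL4 chimeras with UAS reporters, harvested 24 h after dosing.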

[7] = biological target: human RAR-related Orphan Receptor beta (RORb), RORB (gene 6096) (UniProt Q92753); assay: ATG_RORb_TRANS: Attagene TRANS-FACTORIAL HepG2 Assay for human RAR-related Orphan Receptor beta (RORb) (AID 2283010)
human RAR-related Orphan Receptor beta (RORb), RORB (gene 6096), sequence (Q92753 whole entry, looked up, the tested form may be a part): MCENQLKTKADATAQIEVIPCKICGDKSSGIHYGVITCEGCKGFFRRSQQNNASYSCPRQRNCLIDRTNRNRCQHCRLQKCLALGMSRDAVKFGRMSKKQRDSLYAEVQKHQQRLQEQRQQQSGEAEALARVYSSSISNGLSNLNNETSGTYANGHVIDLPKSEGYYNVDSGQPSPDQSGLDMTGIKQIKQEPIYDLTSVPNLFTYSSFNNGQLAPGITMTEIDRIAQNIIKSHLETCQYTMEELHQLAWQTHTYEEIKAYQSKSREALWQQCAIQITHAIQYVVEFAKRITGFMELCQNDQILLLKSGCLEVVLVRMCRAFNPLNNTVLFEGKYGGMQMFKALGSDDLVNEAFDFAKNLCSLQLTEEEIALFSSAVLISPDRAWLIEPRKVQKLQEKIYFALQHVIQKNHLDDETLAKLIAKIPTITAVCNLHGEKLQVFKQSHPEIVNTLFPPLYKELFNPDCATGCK
Outline: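 Multiplexed transcription-factor reporter assay: HepG2 cells transiently carrying NR-Gal4/GAL4-UAS constructs, 24 h treatment, mRNA quantified by RT-PCR plus capillary electrophoresis fluorescence; activity scored as induction over DMSO.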

[8] = biological target: human RAR-related Orphan Receptor gamma (RORg), RORC (gene 6097) (UniProt P51449); assay: ATG_RORg_TRANS: Attagene TRANS-FACTORIAL HepG2 Assay for human RAR-related Orphan Receptor gamma (RORg) (AID 2283011)
human RAR-related Orphan Receptor gamma (RORg), RORC (gene 6097), sequence (P51449 whole entry, looked up, the tested form may be a part): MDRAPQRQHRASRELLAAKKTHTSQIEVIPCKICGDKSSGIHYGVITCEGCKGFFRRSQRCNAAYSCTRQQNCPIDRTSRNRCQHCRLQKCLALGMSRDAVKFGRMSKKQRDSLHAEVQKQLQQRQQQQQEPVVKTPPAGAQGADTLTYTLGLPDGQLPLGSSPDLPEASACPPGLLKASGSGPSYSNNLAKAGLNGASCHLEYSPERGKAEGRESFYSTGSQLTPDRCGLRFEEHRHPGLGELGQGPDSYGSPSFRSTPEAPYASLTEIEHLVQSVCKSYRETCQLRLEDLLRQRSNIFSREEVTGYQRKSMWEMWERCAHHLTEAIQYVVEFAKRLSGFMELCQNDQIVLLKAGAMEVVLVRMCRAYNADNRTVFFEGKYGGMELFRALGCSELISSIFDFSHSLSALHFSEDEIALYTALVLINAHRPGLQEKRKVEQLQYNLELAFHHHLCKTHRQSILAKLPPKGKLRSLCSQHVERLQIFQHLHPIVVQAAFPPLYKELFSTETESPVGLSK
Outline: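 HepG2 cells transiently transfected with GAL4-UAS reporter units and chimeric RORg-Gal4 construct; after 24 h chemical exposure, reporter mRNA measured by RT-PCR with fluorescent capillary electrophoresis, gain of signal fitted against DMSO.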

[9] = biological target: Peroxisome proliferator-activated receptor gamma (Homo sapiens) (UniProt P37231); assay: ATG_PPARg_TRANS: Attagene TRANS-FACTORIAL HepG2 Assay for human Peroxisome Proliferator-activated Receptor-gamma (PPARg) (AID 2283007)
Peroxisome proliferator-activated receptor gamma (Homo sapiens), sequence (P37231 whole entry, looked up): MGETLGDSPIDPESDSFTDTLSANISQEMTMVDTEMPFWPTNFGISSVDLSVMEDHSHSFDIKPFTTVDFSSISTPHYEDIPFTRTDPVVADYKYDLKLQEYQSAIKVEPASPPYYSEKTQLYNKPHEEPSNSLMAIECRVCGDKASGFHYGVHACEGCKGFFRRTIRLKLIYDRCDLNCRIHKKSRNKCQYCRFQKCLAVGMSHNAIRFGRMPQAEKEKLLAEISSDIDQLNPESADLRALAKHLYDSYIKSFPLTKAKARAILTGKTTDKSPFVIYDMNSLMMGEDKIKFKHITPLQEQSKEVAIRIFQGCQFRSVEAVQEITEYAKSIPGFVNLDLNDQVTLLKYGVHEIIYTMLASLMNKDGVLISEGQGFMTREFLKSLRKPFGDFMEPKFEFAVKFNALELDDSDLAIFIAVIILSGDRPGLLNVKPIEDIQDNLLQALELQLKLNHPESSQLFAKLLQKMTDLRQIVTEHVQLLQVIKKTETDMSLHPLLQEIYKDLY
Outline: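 Human hepatoma HepG2, transient MRTU transfection, 24 h treatment. mRNA reporter signal by RT-PCR plus capillary electrophoresis, fluorescence detection; fitted for increase over DMSO negative control.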

[10] = biological target: Nuclear receptor subfamily 1 group I member 2 (Homo sapiens) (UniProt O75469); assay: ATG_PXR_TRANS: Attagene TRANS-FACTORIAL HepG2 Assay for human Pregnane X Receptor (PXR) (AID 2283008)
Nuclear receptor subfamily 1 group I member 2 (Homo sapiens), sequence (O75469 whole entry, looked up, the tested form may be a part): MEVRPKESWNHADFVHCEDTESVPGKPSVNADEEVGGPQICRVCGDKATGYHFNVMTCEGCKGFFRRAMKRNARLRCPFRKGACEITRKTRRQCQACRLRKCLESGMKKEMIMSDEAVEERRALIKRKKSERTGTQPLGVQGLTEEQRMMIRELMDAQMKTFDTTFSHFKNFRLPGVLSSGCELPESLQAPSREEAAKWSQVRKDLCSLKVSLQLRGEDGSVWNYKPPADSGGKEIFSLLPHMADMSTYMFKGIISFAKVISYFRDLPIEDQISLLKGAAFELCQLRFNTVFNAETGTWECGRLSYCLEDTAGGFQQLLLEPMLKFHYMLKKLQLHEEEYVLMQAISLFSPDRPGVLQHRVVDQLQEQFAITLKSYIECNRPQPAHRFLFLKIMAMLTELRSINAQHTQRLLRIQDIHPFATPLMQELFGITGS
Outline: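 Trans-factorial format: exogenous NR-Gal4 fusion activity, not endogenous factor, in transfected human HepG2 liver cells. After 24 h dosing, RNA isolated, reverse-transcribed, amplified and resolved by capillary electrophoresis; induction scored versus DMSO.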

Measured: AC50

Nc1nc(N)c2nc(CNc3ccc(C(=O)N[C@@H](CCC(=O)O)C(=O)O)cc3)cnc2n1
not listed: [9] | [10]
inactive: all other assays above

Nc1ccccc1N
active: [5] 9.14 µM
not listed: [8]
inactive: all other assays above

Oc1ccc2c(c1)OC[C@@H](N1CCC(O)(c3ccc(F)cc3)CC1)[C@H]2O
inactive: [1] | [2] | [4] | [5] | [6]
active: [9] 16.5 µM | [10] 13.6 µM

CCCCCCCC=O
inactive: [1] | [2] | [5] | [10] | [7]
active: [9] 100 µM

C1CCC(SSC2CCCCC2)CC1
active: [5] 28.5 µM
inactive: [1] | [2] | [9] | [10] | [6]

COc1ccc(C)cc1N
not listed: [4] | [7] | [10]
inactive: all other assays above

CCCCCCC(=O)OCC
active: [10] 57.3 µM
not listed: [8] | [9]
inactive: all other assays above

Cc1ccc(C)c(C)c1
inactive: [1] | [2] | [3] | [5] | [10] | [6]

Cc1ccc(Cl)cc1
inactive: [1] | [2] | [5] | [9] | [10]

CNCc1cc(F)ccc1Oc1ccc(Cl)c(Cl)c1
active: [5] 23.9 µM
not listed: [3] | [4] | [7]
inactive: all other assays above

COCCOC[C@H](CC1(C(=O)NC2CCC(C(=O)O)CC2)CCCC1)C(=O)Oc1ccc2c(c1)CCC2 (some centres not stated)
active: [10] 20.6 µM
not listed: [4] | [7] | [8]
inactive: all other assays above

CCCCCCOCCO
inactive: [1] | [2] | [5] | [9] | [10]

CCCCC(CC)COC(=O)CC(C(=O)OCC(CC)CCCC)S(=O)(=O)O (configuration not stated)
active: [2] 31.5 µM | [5] 30.6 µM | [9] 7.56 µM | [10] 0.678 µM
inactive: all other assays above

COc1ccc(S(=O)(=O)N2C(=O)[C@@](c3ccccc3OC)(N3C[C@H](O)C[C@H]3C(=O)N(C)C)c3cc(Cl)ccc32)c(OC)c1
active: [5] 28.7 µM | [10] 0.038 µM
inactive: [1] | [2] | [9] | [6]

Cc1ccc(C)c(O)c1C
not listed: [4] | [8]
inactive: all other assays above

CC(=O)C(C)=CC1C(C)=CCCC1(C)C (configuration not stated)
inactive: [1] | [2] | [5]

Cc1oc(-c2ccccc2)nc1CCOc1cccc2c1ccn2CCC(=O)O
active: [1] 4.28 µM | [9] 0.0142 µM | [10] 10.9 µM
not listed: [7]
inactive: all other assays above

CC(C)(C)c1cc(O)c(C(C)(C)C)cc1O
active: [5] 8.74 µM | [9] 38.7 µM | [10] 2.99 µM
not listed: [7] | [8]
inactive: all other assays above

CCNc1cccc(C)c1
not listed: [3] | [8]
inactive: all other assays above

CCCCCCCCCCCC(=O)OC
active: [5] 20 µM
inactive: [1] | [2] | [9] | [10]

NC(=O)Cn1c(=O)cc(CCN2CCN(c3nccc4sccc34)CC2)c2ccc(F)cc21
inactive: [1] | [2] | [9] | [10]
active: [5] 0.148 µM

C[Si]1(C)O[Si](C)(C)O[Si](C)(C)O[Si](C)(C)O1
not listed: [3] | [4] | [6]
inactive: all other assays above

CC(C)c1ccc(C(=O)N=C(N)N)cc1S(C)(=O)=O
not listed: [4] | [6] | [7]
inactive: all other assays above

CN1CCN(Cc2cc(-c3ccc4[nH]c(=O)oc4c3)co2)[C@@H](c2ccc(F)cc2)C1
active: [5] 23.4 µM | [9] 42.4 µM
inactive: [1] | [2] | [10]

CC1(C)NC(=O)NC1=O
inactive: [1] | [2] | [4] | [5] | [10] | [7]

CCc1c(C(=O)NN2CCCCC2)nn(-c2ccc(Cl)cc2Cl)c1-c1ccc(Br)cc1
inactive: [1] | [2] | [10]
active: [5] 6.79 µM | [9] 0.0976 µM

O=C(OCCCCCOC(=O)c1ccccc1)c1ccccc1
active: [5] 29.7 µM
inactive: [1] | [2] | [4] | [9] | [10]

FC(F)(F)C(F)(F)C(F)(F)C(F)(F)C(F)(F)C(F)(F)CCI
not listed: [3] | [9]
inactive: all other assays above

CN[C@H]1CC[C@@H](c2ccc(Cl)c(Cl)c2)c2ccc(S(N)(=O)=O)cc21
inactive: [1] | [9] | [10]
active: [2] 30.9 µM | [5] 6.14 µM

CCCc1cc(=O)[nH]c(=S)[nH]1
inactive: [1] | [2] | [5] | [9] | [7]

CCCCCCCCCCO
active: [5] 33 µM | [9] 41.1 µM
inactive: [2] | [3] | [6]

Clc1cc(Cl)c(Cl)cc1Cl
inactive: [1] | [2] | [5] | [10] | [6]

COc1cc(C=O)ccc1O
inactive: [1] | [2] | [5] | [7] | [8]

CCCCCC(=O)O
inactive: [1] | [2] | [5] | [6]

COc1cc(S(=O)(=O)O)c(C)cc1N=Nc1c(O)ccc2cc(S(=O)(=O)O)ccc12
inactive: [1] | [2] | [5] | [9] | [8]

Cc1ccccc1Cl
inactive: [1] | [2] | [5] | [10]

COc1ccc2c(c1)c(CC(=O)O)c(C)n2C(=O)c1ccc(Cl)cc1
inactive: [1] | [2] | [5] | [10] | [7]

CNC(=O)[C@H]1O[C@@H](n2cnc3c(NCc4cc(Cl)ccc4OCc4cc(C)no4)ncnc32)[C@H](O)[C@@H]1N
inactive: [1] | [2] | [5] | [9] | [10] | [8]

CCCCN(CCCC)CCCC
inactive: [1] | [2] | [5] | [10] | [8]

CC=Cc1ccc(O)c(OC)c1
active: [9] 61.5 µM
not listed: [1] | [4] | [7]
inactive: all other assays above

COc1cc(/C=C/C(=O)CC(=O)/C=C/c2ccc(O)c(OC)c2)ccc1O
inactive: [1] | [4] | [10] | [6]
active: [9] 8 µM

CCOc1ccc2c(c1)C(C)=CC(C)(C)N2
inactive: [2] | [5] | [7] | [8]
active: [1] 170 µM | [9] 28.7 µM | [10] 1.86 µM

COc1cccc2c1C(=O)c1c(O)c3c(c(O)c1C2=O)C[C@@](O)(C(=O)CO)C[C@@H]3O[C@H]1C[C@H](N)[C@H](O)[C@H](C)O1
inactive: [1] | [9] | [10] | [6]

Cc1ccc(N(C)C)cc1
inactive: [1] | [2] | [5] | [10]

CCCCCCCCCCCCCCCC
inactive: [2] | [3] | [4] | [5] | [6]

Nc1ccc(S(=O)(=O)c2ccc(N)cc2)cc1
inactive: [1] | [2] | [5] | [9] | [10] | [8]

Cc1ccc(C(C)C)c(O)c1
not listed: [1] | [4] | [7]
inactive: all other assays above

CC(=O)OC/C=C(\C)CCC=C(C)C
not listed: [3] | [4] | [6]
inactive: all other assays above

Nc1ccc2c(c1)C(=O)c1ccccc1C2=O
inactive: [2] | [3] | [5] | [10] | [8]
active: [9] 21 µM

CC(=O)Oc1ccccc1C(=O)O
active: [9] 61.7 µM
not listed: [1] | [7] | [8]
inactive: all other assays above

Cc1cc(NC(=O)C(=O)O)cc(C)c1Oc1ccc(O)c2c1CCC2
inactive: [1] | [2] | [5] | [10] | [8]

CC1=C(/C=C/C(C)=C/C=C/C(C)=C/CO)C(C)(C)CCC1
inactive: [2] | [3]
active: [4] 0.073 µM | [5] 27.6 µM | [9] 28.1 µM | [10] 0.28 µM | [6] 0.117 µM

Oc1ccc2ccccc2c1N=Nc1ccccc1
active: [9] 3.87 µM
not listed: [1] | [8]
inactive: all other assays above

Cc1cc(=O)[nH]c(=S)[nH]1
inactive: [1] | [2] | [5] | [7] | [8]

CC(=O)OCCOCCOCCOC(C)=O
inactive: [2] | [3] | [4] | [5] | [9] | [6]

NCCO
inactive: [2] | [3] | [4] | [5] | [6] | [7]

CN1CCCC1=O
not listed: [1] | [9]
inactive: all other assays above

O=c1[nH]cc(F)c(=O)[nH]1
active: [5] 7.81 µM
inactive: [1] | [2] | [7]

O=C(N[C@@H](Cc1ccccc1)[C@@H](O)C(=O)N1C[C@@H](O)[C@@H](O)C1)c1cc2cc(Cl)ccc2[nH]1
not listed: [3] | [4] | [6]
inactive: all other assays above

— PubChem BioAssay (EPA / NIEHS)
